ChEMBL document CHEMBL2218924, “A broad activity screen in support of a chemogenomic map for kinase signalling research and drug discovery” (Biochem J, 2013)

Target: T1, Ephrin type-A receptor 3 (Homo sapiens) (UniProt P29320)
T1 sequence (whole entry): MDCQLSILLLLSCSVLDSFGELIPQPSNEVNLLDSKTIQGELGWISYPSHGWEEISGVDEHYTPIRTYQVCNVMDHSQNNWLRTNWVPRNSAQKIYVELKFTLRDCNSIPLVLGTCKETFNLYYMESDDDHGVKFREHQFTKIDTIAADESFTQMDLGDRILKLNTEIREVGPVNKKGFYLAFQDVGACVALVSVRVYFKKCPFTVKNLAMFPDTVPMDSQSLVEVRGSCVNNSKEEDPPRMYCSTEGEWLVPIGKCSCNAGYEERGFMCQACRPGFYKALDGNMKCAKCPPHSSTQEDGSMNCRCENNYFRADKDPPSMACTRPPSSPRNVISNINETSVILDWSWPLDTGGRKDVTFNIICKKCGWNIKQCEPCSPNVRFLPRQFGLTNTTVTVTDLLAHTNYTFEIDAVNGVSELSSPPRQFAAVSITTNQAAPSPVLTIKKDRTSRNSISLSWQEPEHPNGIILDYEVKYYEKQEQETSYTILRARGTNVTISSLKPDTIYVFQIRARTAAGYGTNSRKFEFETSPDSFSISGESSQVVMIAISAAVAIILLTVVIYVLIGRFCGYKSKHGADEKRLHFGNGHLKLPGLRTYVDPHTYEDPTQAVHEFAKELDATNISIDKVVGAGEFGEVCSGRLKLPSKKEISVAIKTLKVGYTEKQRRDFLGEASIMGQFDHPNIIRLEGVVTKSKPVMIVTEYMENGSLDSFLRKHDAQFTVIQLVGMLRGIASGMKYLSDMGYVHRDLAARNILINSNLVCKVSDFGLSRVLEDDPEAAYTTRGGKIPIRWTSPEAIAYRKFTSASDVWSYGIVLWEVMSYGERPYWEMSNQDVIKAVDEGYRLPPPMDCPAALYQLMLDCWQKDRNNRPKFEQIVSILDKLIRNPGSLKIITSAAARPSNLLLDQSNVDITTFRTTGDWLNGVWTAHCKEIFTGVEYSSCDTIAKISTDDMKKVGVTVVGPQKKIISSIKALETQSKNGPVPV
Details: at 10 µM

SMILES | residual activity [%]
COc1ccc2c(c1)c(C1=C(c3c[nH]c4ccccc34)C(=O)NC1=O)cn2CCCN(C)C | 60
COc1cc2nccc(Oc3ccc(NC(=S)NC(=O)c4ccccc4C)cc3)c2cc1OC | 67
CCN(CC)CCNC(=O)c1c(C)[nH]c(/C=C2\C(=O)Nc3ccc(Cl)cc32)c1C | 47
Cn1c2ccccc2c2c3c(c4c5ccccc5n(CCC#N)c4c21)CNC3=O | 50
O=c1cc(N2CCOCC2)oc2c1ccc1ccccc12 | 94
CSc1nc(-c2ccc(F)cc2)c(-c2ccnc(NC(C)c3ccccc3)c2)[nH]1 (configuration not stated) | 97
CC(C)[C@H](CO)Nc1nc(Nc2cc(N)cc(Cl)c2)c2ncn(C(C)C)c2n1 | 52
COc1ccc(COc2ccc(Cc3cnc(N)nc3N)cc2OC)cc1 | 78
Nc1ncnc2c1c(-c1ccc(Oc3ccccc3)cc1)cn2C1CCCC1 | 48
COc1cc2nccc(Oc3ccc(NC(=O)Nc4cc(C)on4)c(Cl)c3)c2cc1OC | 0
O=C1Cc2c([nH]c3ccc(Br)cc23)-c2ccccc2N1 | 58
CC(C)c1nn(-c2c(Cl)cccc2Cl)c2nc(Cc3ccc(OCCO)cc3)[nH]c(=O)c12 | 85
COc1cc2c(cc1OC)-c1n[nH]c(Nc3cccc(F)c3)c1C2 | 42
COc1cc2ncnc(Nc3cccc(Cl)c3)c2cc1OC | 42
O=c1cc(N2CCNCC2)oc2c(-c3ccccc3)cccc12 | 77
O=C1NC(=O)c2c1c1c3ccccc3[nH]c1n1cncc21 | 83
CCCCc1c(-c2ccc(OC)cc2)[nH]c2nccnc12 | 49
